Results from PubChem BioAssay (EPA / NIEHS).
Inconclusive results are not listed. The source made the active and inactive calls. The calls were made as follows, unless noted: active = hit-call score of the fitted dose curve at least 0.9, where 1 is the maximum; inconclusive = response in the unintended direction; inactive = score below 0.9.

How the values were obtained:
[1] = Tanguay_ZF_120hpf_NC_legacy: (Legacy) Oregon State University Tanguay Lab 120 Hour Post-fertilization zebrafish Assay for Notochord and Tail Malformation (AID 2283656)
Outline: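 Dechorionated Tropical 5D wild-type zebrafish embryos, one per well from 6 hpf, statically exposed to 120 hpf at 28C in 0.64% DMSO final. Notochord distortion scored present/absent by brightfield; dead embryos excluded.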

[2] = system: Thyroperoxidase (TPO), gene 54314; assay: CCTE_Simmons_AUR_rTPO: CCTE's Amplex UltraRed Assay for Thyroperoxidase (TPO) Inhibition, Simmons Lab (AID 2283662);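 as to AC50: potency for loss of signal meaning inhibition of peroxidase activity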
Outline: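 Cell-free peroxidase activity assay using rat thyroid gland microsomes with excess H2O2 (300 uM) and 25 uM Amplex UltraRed. Compounds tested from 5 nM to 87.5 uM; fluorescence measured after 30 min at 37C, analysed relative to DMSO baseline.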

[3] = CCTE_Simmons_CellTiterGLO_HEK293T: Viability Assessment in CCTE's Assays for Thyroperoxidase (TPO) Inhibition, Simmons Lab (AID 2283665);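 as to AC50: cells exposed to compound for 24 h before readout; actives reduce ATP signal below DMSO vehicle meaning cytotoxicity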
Outline: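 HEK293T, 10 000 cells/well, DMEM + 1% FBS; 8-pt titration 5 nM–87.5 uM [final], 0.5% DMSO; 24 hr, 37C, 5% CO2; CellTiter-Glo luminescence; n=3 biological replicates.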

[4] = CCTE_Padilla_ZF_144hpf_TERATOSCORE: (Legacy) CCTE's 144 Hour Post-fertilization zebrafish Assay Teratoscore, Padilla Lab (AID 2283679; active = hit-call score of the fitted dose curve at least 0.9, where 1 is the maximum; inactive = score below 0.9;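 as to AC50: zebrafish embryos with chorions exposed by immersion from 6-8 hpf to 5 dpf with daily renewal; teratogenicity score from eye scoring of death hatching and malformations at 144 hpf; higher score means more developmental defects relative to DMSO baseline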)
Outline: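 Larvae scored by eye at 144 hpf for death, hatching and malformations after a day in clean Hanks'. Before that, daily-renewed exposure at 80 uM (0.4% DMSO, 26C) from roughly 6-8 hpf through 5 dpf, 4 embryos per chemical.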

[5] = STM_H9_OrnithineISnorm_perc: Stemina devTOX quickPredict H9 human embryonic stem cell (hESC)-based Assay for Ornithine (ORN) Metabolite Biomarker, Normalized (AID 2283712; active = hit-call score of the fitted dose curve at least 0.9, where 1 is the maximum; inactive = score below 0.9;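 also: ornithine released into spent medium during last day measured by mass spectrometry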)
Outline: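 H9 human embryonic stem cells kept pluripotent receive test chemical over 72 h, refreshed daily by media exchange. Media from the closing 24 h is deproteinized and analysed by UPLC-HRMS on an amide column; ornithine signal is scaled to labelled standard and vehicle.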

[6] = STM_H9_CystineISnorm_perc: Stemina devTOX quickPredict H9 human embryonic stem cell (hESC)-based Assay for Cystine (CYSS) Metabolite Biomarker, Normalized (AID 2283713; active = hit-call score of the fitted dose curve at least 0.9, where 1 is the maximum; inactive = score below 0.9)
Outline: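 H9 hESC, pluripotent; compound 72h, re-dosed q24h with medium change. Last-24h medium → 40% acetonitrile deproteinization → UPLC-HRMS. CYSS area / C13-CYSS standard, then % of 0.1% DMSO median.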

[7] = STM_H9_OrnCyssISnorm_ratio: Stemina devTOX quickPredict H9 human embryonic stem cell (hESC)-based Assay for Ornithine (ORN):Cystine (CYSS) Ratio (AID 2283714)
Outline: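 Undifferentiated H9 hESCs were exposed to compound for 72h with media and chemical replaced every 24h. Final 24-h conditioned media were deproteinized and analysed by UPLC-HRMS. ORN and CYSS peak areas were normalized to C13 internal standards and the ratio taken versus 0.1% DMSO.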

[8] = CEETOX_H295R_MTT_cell_viability: Viability Assessment in the CeeTox HT-H295R MTT Assay (AID 2283718; active = hit-call score of the fitted dose curve at least 0.9, where 1 is the maximum; inactive = score below 0.9;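 as to AC50: curve fitted both ways so AC50 may mark viability loss or gain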)
Outline: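 H295R cells prestimulated 48 h with 10 uM forskolin, then exposed 48 h to test chemical (0.1% DMSO final). Viability by MTT (0.5 mg/ml, 4 h, 37 C), absorbance 570/650 nm; percent change versus DMSO, bidirectional fit.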

[9] = Tanguay_ZF_120hpf_ActivityScore_legacy: (Legacy) Oregon State University Tanguay Lab 120 Hour Post-fertilization zebrafish Assay Score for Activity (AID 2283742);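 as to AC50: static exposure from 6 hpf until 120 hpf at 28 °C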
Outline: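 Tropical 5D wild-type zebrafish embryos, dechorionated with pronase at 4 hpf, were exposed singly from 6 hpf to 120 hpf statically at 28C in 0.64% DMSO. Malformations and mortality were scored as binary by brightfield, with the activity score combining 18 morphology components.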

[10] = read-out: solute carrier (SLC10A1), SLC10A1 (gene 6554); assay: LTEA_HepaRG_SLC10A1: Life Technologies and Expression Analysis (LTEA) Assay for solute carrier (SLC10A1) using HepaRG (AID 2283657; active = hit-call score of the fitted dose curve at least 0.9, where 1 is the maximum; inactive = score below 0.9); conditions: mRNA level, 48 h; actives raise or lower the signal
Outline: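 Differentiated HepaRG cells were plated 48 h, then exposed in serum-free induction medium for 48 h to 8 concentrations (top 100 uM, half-log steps, 0.5% DMSO). SLC10A1 mRNA was quantified by qRT-PCR normalized to ACTB, GAPDH, POLR2A; bidirectional fit versus DMSO.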

[11] = read-out: matrix metalloproteinase-1 (MMP1), MMP1 (gene 4312); assay: LTEA_HepaRG_MMP1: Life Technologies and Expression Analysis (LTEA) Assay for matrix metalloproteinase-1 (MMP1) using HepaRG (AID 2283658; active = hit-call score of the fitted dose curve at least 0.9, where 1 is the maximum; inactive = score below 0.9); conditions: mRNA level, 48 h; actives raise or lower the signal
Outline: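 In this screen, human liver HepaRG cultures receive each chemical in duplicate for 48 h (top 100 uM, 0.5% DMSO). MMP1 expression is then quantified by TaqMan qRT-PCR with ACTB/GAPDH/POLR2A normalization.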

[12] = read-out: Cytochrome P450 (CYP24A1_1), CYP24A1 (gene 1591); assay: LTEA_HepaRG_CYP24A1_1: Life Technologies and Expression Analysis (LTEA) Assay for Cytochrome P450 (CYP24A1_1) using HepaRG (AID 2283671; active = hit-call score of the fitted dose curve at least 0.9, where 1 is the maximum; inactive = score below 0.9); conditions: mRNA level, 48 h; actives raise or lower the signal
Outline: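 HepaRG, 48 h exposure, 8-pt half-log series from 100 uM in 0.5% DMSO, duplicates. Readout: TaqMan qRT-PCR of CYP24A1 mRNA, housekeeping-normalized (ACTB/GAPDH/POLR2A). Bidirectional curve fit vs DMSO baseline.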

[13] = Tanguay_ZF_120hpf_TRUN_legacy: (Legacy) Oregon State University Tanguay Lab 120 Hour Post-fertilization zebrafish Assay for Truncated Body (AID 2283655)
Outline: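 Single dechorionated zebrafish embryos received test chemical from 6 hpf in 0.64% DMSO, kept at 28C. At 120 hpf, brightfield inspection noted any truncated body.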

[14] = system: Thyroperoxidase (TPO), gene 445522; assay: CCTE_Simmons_GUA_TPO: CCTE's Guaiacol Assay for Thyroperoxidase (TPO) Inhibition, Simmons Lab (AID 2283750)
Outline: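 Porcine thyroid microsomes (25 ug) in 200mM potassium phosphate, preincubated 30 s at 37C with compound (8 concentrations, 5 nM–87.5 uM) and 35mM guaiacol; 1mM H2O2 starts reaction. Absorbance change at 450nm over first 80 s; loss of signal versus DMSO, three replicates.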

[15] = Tanguay_ZF_120hpf_TR_legacy: (Legacy) Oregon State University Tanguay Lab 120 Hour Post-fertilization zebrafish Assay for Touch Response (AID 2283667)
Outline: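 Tropical 5D wild-type zebrafish embryos were exposed statically in sealed, foil-covered plates at 28C until 120 hpf, with 0.64% (vol/vol) final DMSO. Touch response was scored as present or absent; embryos that died were not scored.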

[16] = ArunA_CellTiter_hNC: Viability Assessment in the ArunA Biomedical's Oris Neural Crest (hNC) Cell Migration Assay (AID 2283752)
Outline: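 Cell titer was measured with the CellTiter Aqueous One reagent after 72 h of chemical dosing. Cells were H9-derived embryonic neural crest stem cells seeded on Matrigel, 60,000 per well, and given 16 h at 37C beforehand.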

[17] = ArunA_Migration_hNP: ArunA Biomedical's Oris Neuroprogenitor (hNP) Cell Migration Assay (AID 2283754)
Outline: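 Human H9-derived hNP1 neuroprogenitors on Matrigel with LIF/bFGF, plated around seeding stoppers for 16 h at 37C; stoppers removed at start of 72 h chemical exposure. Calcein-AM staining, fluorescence 494/517 nm in detection zone; loss-of-signal vs DMSO; cytochalasin D control.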

[18] = ArunA_Migration_hNC: ArunA Biomedical's Oris Neural Crest (hNC) Cell Migration Assay (AID 2283755)
Outline: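 Human H9-derived neural crest stem cells, 60,000/well on Matrigel, 16 h at 37C, then 72 h chemical exposure after seeding-stopper removal. Migration into detection zone read as calcein-AM fluorescence (ex494/em517), relative to DMSO.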

[19] = ArunA_NOG_NucleusCount: ArunA Biomedical's Neurite Outgrowth (NOG) Assay for Nucleus Count (AID 2283756)
Outline: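 Human H9-derived differentiated neurons were exposed for 48 h right after seeding. Hoechst-stained nuclei gated by size and intensity were counted by automated high-content imaging as viable neurons. Loss of signal vs DMSO.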

[20] = ArunA_CellTiter_hNP: Viability Assessment in the ArunA Biomedical's Oris Neural Crest (hNC) Cell Migration Assay (AID 2283753)
Outline: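 H9-derived hNP1 neuroprogenitors, 60,000/well on Matrigel, cultured 16 h, then 72 h chemical exposure in test medium. Cell titer via CellTiter Aqueous One; positive-direction fit vs DMSO.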

Measured: AC50

Cc1c(C(=O)O)c(O)cc2c1C(=O)c1c(O)c([C@@H]3O[C@H](CO)[C@@H](O)[C@H](O)[C@H]3O)c(O)c(O)c1C2=O
inactive: [1] | [4] | [5] | [6] | [7] | [8] | [9]
active: [2] 2.65 µM | [3] 12.6 µM

CC(=O)OC/C=C(\C)CCC=C(C)C
active: [3] 24.6 µM | [4] 52.8 µM
inactive: [1] | [10] | [11] | [2] | [12] | [9]

NS(=O)(=O)c1cc2c(cc1Cl)NCNS2(=O)=O
inactive: [13] | [1] | [9]

Cc1ccc(C)c(O)c1C
active: [2] 10.5 µM
inactive: [1] | [3] | [9] | [14]

Cc1cccc(C)c1O
inactive: [1] | [3] | [15] | [9] | [14]
active: [2] 23.4 µM

COCCOCCOC
inactive: [1] | [15] | [4] | [5] | [6] | [7] | [9]

Nc1nc(N)c2nc(CNc3ccc(C(=O)N[C@@H](CCC(=O)O)C(=O)O)cc3)cnc2n1
inactive: [1] | [9]
active: [2] 11.7 µM | [3] 0.189 µM

CC1(C)CC(N=C=O)CC(C)(CN=C=O)C1 (centres undefined)
active: [8] 22.3 µM
inactive: [1] | [15] | [4] | [9]

CCCCCCCCCCC
inactive: [1] | [10] | [11] | [12] | [9]

CC(C)(C)c1cc(O)c(C(C)(C)C)cc1O
inactive: [13]
active: [2] 3.58 µM | [3] 27.5 µM | [15] 34.6 µM | [4] 1.19 µM | [9] 40.5 µM

CC1=C(/C=C/C(C)=C/C=C/C(C)=C/CO)C(C)(C)CCC1
active: [2] 28.6 µM | [3] 12 µM | [4] 28.2 µM
inactive: [1] | [5] | [6] | [9]

Cc1ccc(C(C)C)c(O)c1
inactive: [13] | [1] | [9]

CC(=O)Oc1ccccc1C(=O)O
inactive: [13] | [1] | [9]

Cc1cc(NC(=O)C(=O)O)cc(C)c1Oc1ccc(O)c2c1CCC2
active: [2] 5.07 µM | [4] 0.657 µM | [9] 0.216 µM
not listed: [7] | [10] | [11] | [12] | [13] | [14] | [20]
inactive: all other assays above

CCNc1cccc(C)c1
inactive: [14]

CCCCc1ccc2c(n1)[C@@H](c1ccc(OC)cc1C[C@H](C)C(=O)O)[C@H](C(=O)O)[C@H]2c1ccc2c(c1)OCO2
inactive: [20] | [17]

OC[C@@H](O)[C@@H](O)[C@H](O)[C@H](O)CO
active: [20] 80.6 µM

COC(=O)c1ccc(O)cc1
inactive: [17]
